In PubChem BioAssay:
The source made the active and inactive calls. Unless noted, the rule behind the calls is not given here.

Columns and labels:
[1] = system: XIP peptide (Xip251-270) binding; assay: small-molecule binders of XIP peptide, primary screen, biochemical, small-molecule microarray, fluorescence 635/667 nm, 0.1 µg/mL protein (AID 1182); settings: fluorescent protein binding, 635 nm, higher = more signal, called active from +8 up or from −8 down
XIP peptide (Xip251-270) = assay: small-molecule binders of XIP peptide, primary screen, biochemical, small-molecule microarray, fluorescence 635/667 nm, 0.5 µg/mL protein (AID 1183); settings: small-molecule microarray binding, fluorescence 635 nm; higher = more signal
[2] = Plasmodium falciparum growth inhibition, primary screen, strain 3D7, DAPI fluorescence, 100 nL (AID 1184);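 note: parasites grown inside human red blood cells in medium with human serum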; settings: P. falciparum 3D7 growth, 3 d, higher = more signal
[3] = target: Homeobox protein Hox-A13 (Mus musculus) (UniProt Q62424); assay: inhibitors of HoxA13-DNA binding, primary screen, biochemical, fluorescence polarization, labeled oligonucleotide (AID 1185); settings: 15 min, higher = more signal, called active from +8 up or from −8 down
[4] = inhibitors of hydroxyurea-induced Chk1 phosphorylation, primary screen, imaging, HeLa, phospho-Chk1 antibody, percent positive cells (AID 1186); settings: hydroxyurea-induced phospho-Chk1 immunofluorescence imaging, higher = more signal
[5] = inhibitors of hydroxyurea-induced Chk1 phosphorylation, primary screen, imaging, HeLa, phospho-Chk1 nuclear intensity (AID 1187); settings: hydroxyurea-induced phospho-Chk1 immunofluorescence imaging, higher = more signal

Chain of Homeobox protein Hox-A13 (Mus musculus) (Q62424 whole entry, looked up): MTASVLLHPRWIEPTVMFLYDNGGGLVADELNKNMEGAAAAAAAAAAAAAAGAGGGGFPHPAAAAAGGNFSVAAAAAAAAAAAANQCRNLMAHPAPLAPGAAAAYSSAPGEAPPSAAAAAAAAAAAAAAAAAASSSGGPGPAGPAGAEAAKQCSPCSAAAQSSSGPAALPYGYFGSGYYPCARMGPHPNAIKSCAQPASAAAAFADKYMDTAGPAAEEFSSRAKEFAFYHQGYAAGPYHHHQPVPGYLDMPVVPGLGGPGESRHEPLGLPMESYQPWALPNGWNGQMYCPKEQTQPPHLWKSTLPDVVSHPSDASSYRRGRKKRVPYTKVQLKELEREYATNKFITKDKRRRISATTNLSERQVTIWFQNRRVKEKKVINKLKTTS

C[C@]1(C(=O)NCC(F)(F)F)c2ccccc2C(=O)N(Cc2ccccc2)[C@H]1c1ccc(CO)cc1
composite z-score [1]: 0.636 (inactive) | composite z-score (XIP peptide (Xip251-270)): -0.0904 | z-score [2]: 0.169 | z-score [3]: -4.07 (inactive) | z-score [4]: -0.301 (inactive) | z-score [5]: -0.232 (inactive)

CCOC(=O)C[C@H]1[C@H](OC(=O)c2ccccc2-c2ccccc2)[C@@H](NC(=O)c2ccccc2)c2cc(OCCCO)ccc2N1C(=O)c1ccccc1
composite z-score [1]: -0.101 (inactive) | composite z-score (XIP peptide (Xip251-270)): -0.127 | z-score [2]: -1.39 | z-score [3]: -4.85 (inactive) | z-score [4]: 0.972 (inactive) | z-score [5]: 0.528 (inactive)

CS(=O)(=O)CCOC(=O)C1=CC(CCCO)=CC(C2CC2)N(Cc2cccc(OC(F)(F)F)c2)C=C1C(=O)OCCS(C)(=O)=O (configuration not stated)
composite z-score [1]: 0.892 (inactive) | composite z-score (XIP peptide (Xip251-270)): -0.221 | z-score [2]: -2.11 | z-score [3]: -6.49 (inactive) | z-score [4]: -0.002 (inactive) | z-score [5]: -0.36 (inactive)

C=C(COC)C(=O)CC[C@H](OC(C)=O)c1ccc(OCCO)cc1
composite z-score [1]: -0.388 (inactive) | composite z-score (XIP peptide (Xip251-270)): 0.58 | z-score [2]: -2.39 | z-score [3]: -4.76 (inactive) | z-score [4]: -0.559 (inactive) | z-score [5]: -0.357 (inactive)

CO[C@H]1O[C@H](CO)[C@@H](OC(=O)Nc2ccc(C#N)cc2)[C@@H]2OC(=O)[C@H](Cc3cccc(Br)c3)C/C=C/C[C@@H](Cc3cccc(Br)c3)C(=O)O[C@@H]12
composite z-score [1]: 0.685 (inactive) | composite z-score (XIP peptide (Xip251-270)): 0.254 | z-score [2]: -1.47 | z-score [3]: 1.1 (inactive) | z-score [4]: -0.353 (inactive) | z-score [5]: -0.388 (inactive)

CCCCC(=O)N(CCN1CCOCC1)[C@@H]1CC(C(=O)NCCO)=C[C@H](Oc2c(I)cc(CO)cc2OC)[C@H]1O
composite z-score [1]: 0.763 (inactive) | composite z-score (XIP peptide (Xip251-270)): 0.918 | z-score [2]: -0.0342 | z-score [3]: -4.26 (inactive) | z-score [4]: -0.686 (inactive) | z-score [5]: -0.31 (inactive)

NCCCCCNC(=O)[C@H]1C[C@H]2C(=O)N[C@@H](Cc3ccccc3)C(=O)N2[C@H]1c1ccc(O)cc1
composite z-score [1]: 1.46 (inactive) | composite z-score (XIP peptide (Xip251-270)): 0.75 | z-score [2]: -0.236 | z-score [3]: -3.78 (inactive) | z-score [4]: 1.01 (inactive) | z-score [5]: 0.921 (inactive)

COCCOC(=O)N1C(=O)[C@@]2(c3cc(C#CCNC(N)=O)ccc31)[C@H](c1ccc(OCCO)cc1)N1[C@H](c3ccccc3)[C@H](c3ccccc3)OC(=O)[C@H]1[C@@H]2C(N)=O
composite z-score [1]: 0.236 (inactive) | composite z-score (XIP peptide (Xip251-270)): 0.442 | z-score [2]: 0.691 | z-score [3]: -2.25 (inactive) | z-score [4]: 0.139 (inactive) | z-score [5]: 0.189 (inactive)

COc1ccc(C(=O)Nc2cccc(CN3C(=O)[C@]4(O[C@H](CCn5cc([C@H](O)c6ccccc6)nn5)[C@@H]([Si](C)(C)c5ccc(OC)cc5)[C@@H]4C)c4ccccc43)c2)cc1
composite z-score [1]: 0.0632 (inactive) | composite z-score (XIP peptide (Xip251-270)): 0.497 | z-score [2]: -2.76 | z-score [3]: 2 (inactive) | z-score [4]: -0.161 (inactive) | z-score [5]: -0.0692 (inactive)

O=C1C2C=CC(C(O)c3ccc4c(c3)OCO4)N(Nc3ccccc3)C2C(=O)N1c1ccccc1 (configuration not stated)
composite z-score [1]: 0.395 (inactive) | composite z-score (XIP peptide (Xip251-270)): 0.795 | z-score [2]: -0.214 | z-score [3]: -1.49 (inactive) | z-score [4]: 0.104 (inactive) | z-score [5]: 0.614 (inactive)

COc1ccc(NC(=O)O[C@H]2[C@@H]3OC(=O)[C@H](Cc4cccc(Br)c4)C/C=C/C[C@@H](Cc4cccc(Br)c4)C(=O)O[C@H]3[C@@H](OC)O[C@@H]2CO)cc1
composite z-score [1]: 1.25 (inactive) | composite z-score (XIP peptide (Xip251-270)): 0.369 | z-score [2]: -1.6 | z-score [3]: -1.86 (inactive) | z-score [4]: 0.0003 (inactive) | z-score [5]: 0.0972 (inactive)

O=C1O[C@H](c2ccccc2)[C@H](c2ccccc2)N2[C@H]1[C@@H](C(=O)Nc1nc3ccccc3s1)[C@]1(C(=O)Nc3ccc(C#CC4=CCCCC4)cc31)[C@H]2c1ccc(O)cc1
composite z-score [1]: 0.847 (inactive) | composite z-score (XIP peptide (Xip251-270)): 0.541 | z-score [2]: -0.987 | z-score [3]: 3.34 (inactive) | z-score [4]: -0.433 (inactive) | z-score [5]: -0.749 (inactive)

CCOC(=O)C1=CC[C@@H](c2ccccc2)N(S(=O)(=O)c2ccc(C)cc2)[C@H]1C=Cc1ccccc1
composite z-score [1]: 0.0537 (inactive) | composite z-score (XIP peptide (Xip251-270)): 0.749 | z-score [2]: -2.01 | z-score [3]: 1.66 (inactive) | z-score [4]: -0.511 (inactive) | z-score [5]: -0.645 (inactive)

C=C(COC)/C(=C/C[C@@H](OC(C)=O)c1ccc(CO)o1)c1cc(C(=O)OC)ccc1OC
composite z-score [1]: 0.824 (inactive) | composite z-score (XIP peptide (Xip251-270)): 0.147 | z-score [2]: 0.0394 | z-score [3]: -4.84 (inactive) | z-score [4]: -1.06 (inactive) | z-score [5]: -1.26 (inactive)

C[C@]1(C(=O)NCCN2CCOCC2)c2ccccc2C(=O)N(Cc2cc(F)cc(C(F)(F)F)c2)[C@H]1c1ccc(CO)cc1
composite z-score [1]: 1.14 (inactive) | composite z-score (XIP peptide (Xip251-270)): 0.826 | z-score [2]: -0.736 | z-score [3]: -3.91 (inactive) | z-score [4]: -0.69 (inactive) | z-score [5]: -0.691 (inactive)

O=C(N1CCOCC1)[C@@]1(CCS(=O)(=O)c2ccccc2)N=C(c2ccc(OCCCO)cc2)O[C@H]1c1ccccc1
composite z-score [1]: 1.79 (inactive) | composite z-score (XIP peptide (Xip251-270)): 0.747 | z-score [2]: -1.39 | z-score [3]: -5.53 (inactive) | z-score [4]: 0.0192 (inactive) | z-score [5]: 0.249 (inactive)

COCC(=C=CC[C@H](O)c1cccc(OCCO)c1)C[C@H](O)COCc1ccccc1
composite z-score [1]: 0.196 (inactive) | composite z-score (XIP peptide (Xip251-270)): -0.524 | z-score [2]: -1.88 | z-score [3]: -3.95 (inactive) | z-score [4]: -0.0978 (inactive) | z-score [5]: 0.443 (inactive)

CCOC(=O)C[C@H]1[C@H](OC(=O)c2ccc(-c3ccccc3)cc2)[C@@H](NC(=O)Cc2ccc(OC)cc2)c2cc(OCCCO)ccc2N1C(=O)Cc1ccc(OC)cc1
composite z-score [1]: 0.0878 (inactive) | composite z-score (XIP peptide (Xip251-270)): -0.015 | z-score [2]: -1.18 | z-score [3]: -1.32 (inactive) | z-score [4]: -0.366 (inactive) | z-score [5]: 0.0566 (inactive)

Cc1cccc([C@H]2C[C@H]3C(Br)=C[C@@H]2C(=O)[C@]32CO2)c1
composite z-score [1]: -0.409 (inactive) | composite z-score (XIP peptide (Xip251-270)): -0.848 | z-score [2]: -0.528 | z-score [3]: -1.65 (inactive) | z-score [4]: 0.139 (inactive) | z-score [5]: -0.0027 (inactive)

[N-]=[N+]=NC[C@H](Cc1ccccc1)NC(=O)c1ccccc1
composite z-score [1]: -0.359 (inactive) | composite z-score (XIP peptide (Xip251-270)): 0.108 | z-score [2]: -0.855 | z-score [3]: -0.271 (inactive) | z-score [4]: 0.0506 (inactive) | z-score [5]: 0.216 (inactive)

COCC(=C=CC[C@@H](O)c1cccc(OCCO)c1)CCO
composite z-score [1]: 1.14 (inactive) | composite z-score (XIP peptide (Xip251-270)): -0.347 | z-score [2]: -0.315 | z-score [3]: -1.85 (inactive) | z-score [4]: -1.38 (inactive) | z-score [5]: -0.0691 (inactive)

COc1ccc(C(O)C2C=CC3C(=O)N(c4ccccc4)C(=O)C3N2Nc2ccccc2F)cc1 (configuration not stated)
composite z-score [1]: 1.11 (inactive) | composite z-score (XIP peptide (Xip251-270)): 0.857 | z-score [2]: 0.571 | z-score [3]: -3.05 (inactive) | z-score [4]: -0.296 (inactive) | z-score [5]: -0.741 (inactive)
